Measured values as given in PubChem BioAssay.
The source made the active and inactive calls.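 Rule for the calls, unless noted: active = binding below the plate cutoff, the plate median minus 3 SD, with a reading above zero; inconclusive = below the plate cutoff but reading exactly zero; inactive = the rest.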

What was measured:
[1] = inhibitors of CD8+ T cell-vesicle binding, pilot screen, LFA-1/ICAM-1 modulator project, MLPCN validation set, flow cytometry (AID 2523;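 active = response below a set limit, under 55% cells CD8-positive and vesicle-bound, and CD8 cells' 90th-percentile brightness under 279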;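 for vesicle binding response: mean PE anti-B7-1 fluorescence of CD8+ cells relative to row control; 100% = QL9-loaded vesicles with DMSO vehicle in the same plate row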); settings: 2C mouse CD8+ T cells, at 7 µM, stronger effect = lower value; double positive events: measured here: CD8+/vesicle+ event percentage
[2] = target: Integrin beta-1 (Homo sapiens) + Integrin alpha-4 (Homo sapiens) (UniProt P13612+P05556); assay: inhibition of HUTS-21 binding to VLA-4, pilot screen, VLA-4 allosteric modulator project, U937 cells, HUTS-21 mAb, flow cytometry, validation set (AID 2674;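 active = inhibition above 50%, about 3 SD of the validation set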;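 note: antibody binding induced by the VLA-4 ligand LDV present at three times its Kd; 0% = LDV ligand with antibody and no compound and 100% = antibody without LDV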); settings: HUTS-21 LIBS mAb binding, at 6.7 µM, stronger effect = higher value, binding induced by LDV ligand
Sequence of Integrin beta-1 (Homo sapiens) + Integrin alpha-4 (Homo sapiens) (P05556 whole entry, looked up): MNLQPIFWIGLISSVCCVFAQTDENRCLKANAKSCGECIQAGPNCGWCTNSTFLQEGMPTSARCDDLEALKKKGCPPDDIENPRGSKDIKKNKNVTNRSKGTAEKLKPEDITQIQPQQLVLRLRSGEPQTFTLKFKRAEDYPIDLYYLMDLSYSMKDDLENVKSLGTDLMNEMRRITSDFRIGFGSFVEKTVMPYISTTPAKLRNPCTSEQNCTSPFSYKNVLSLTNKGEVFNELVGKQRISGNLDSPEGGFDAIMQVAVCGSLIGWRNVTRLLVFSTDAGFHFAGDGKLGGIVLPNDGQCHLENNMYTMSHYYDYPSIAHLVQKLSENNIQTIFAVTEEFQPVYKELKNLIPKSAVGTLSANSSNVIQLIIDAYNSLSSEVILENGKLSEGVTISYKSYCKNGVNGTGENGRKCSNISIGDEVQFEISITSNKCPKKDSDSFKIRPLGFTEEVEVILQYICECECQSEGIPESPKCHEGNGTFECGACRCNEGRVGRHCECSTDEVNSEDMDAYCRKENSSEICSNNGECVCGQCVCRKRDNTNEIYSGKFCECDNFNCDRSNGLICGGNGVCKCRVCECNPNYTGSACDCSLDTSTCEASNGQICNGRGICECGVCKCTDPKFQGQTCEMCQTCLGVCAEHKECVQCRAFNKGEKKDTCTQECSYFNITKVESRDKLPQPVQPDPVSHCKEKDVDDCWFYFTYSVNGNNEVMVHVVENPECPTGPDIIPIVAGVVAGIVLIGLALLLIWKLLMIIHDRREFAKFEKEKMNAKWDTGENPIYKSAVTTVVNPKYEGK
Sequence of Integrin beta-1 (Homo sapiens) + Integrin alpha-4 (Homo sapiens) (P13612 whole entry, looked up): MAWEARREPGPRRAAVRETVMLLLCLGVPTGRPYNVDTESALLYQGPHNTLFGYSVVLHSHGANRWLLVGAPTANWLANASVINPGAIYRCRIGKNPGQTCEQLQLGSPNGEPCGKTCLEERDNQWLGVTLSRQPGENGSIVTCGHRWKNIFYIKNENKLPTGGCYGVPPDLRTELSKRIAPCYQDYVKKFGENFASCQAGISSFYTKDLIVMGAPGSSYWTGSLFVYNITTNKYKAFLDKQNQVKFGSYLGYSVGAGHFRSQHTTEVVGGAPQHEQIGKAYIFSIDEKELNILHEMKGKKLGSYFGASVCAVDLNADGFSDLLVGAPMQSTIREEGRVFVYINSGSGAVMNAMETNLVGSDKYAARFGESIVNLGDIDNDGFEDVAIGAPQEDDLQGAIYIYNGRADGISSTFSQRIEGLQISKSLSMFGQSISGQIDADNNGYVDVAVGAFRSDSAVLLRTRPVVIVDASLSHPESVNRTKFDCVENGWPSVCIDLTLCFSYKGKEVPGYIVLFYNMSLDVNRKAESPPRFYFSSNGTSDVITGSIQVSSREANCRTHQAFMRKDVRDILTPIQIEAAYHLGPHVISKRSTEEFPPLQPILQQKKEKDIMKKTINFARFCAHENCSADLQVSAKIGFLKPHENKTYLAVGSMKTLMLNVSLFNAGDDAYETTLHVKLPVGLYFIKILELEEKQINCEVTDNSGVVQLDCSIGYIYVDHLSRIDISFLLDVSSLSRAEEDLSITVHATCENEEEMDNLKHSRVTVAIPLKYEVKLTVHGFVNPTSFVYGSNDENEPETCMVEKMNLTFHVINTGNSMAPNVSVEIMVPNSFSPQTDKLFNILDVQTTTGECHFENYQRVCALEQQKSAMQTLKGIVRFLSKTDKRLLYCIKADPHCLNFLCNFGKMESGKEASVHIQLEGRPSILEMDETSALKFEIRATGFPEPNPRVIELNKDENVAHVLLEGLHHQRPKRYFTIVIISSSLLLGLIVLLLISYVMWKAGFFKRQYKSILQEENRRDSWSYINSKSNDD

[3] = superoxide lowering in aged yeast cells, pilot screen, validation compound set (AID 2706;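 active = superoxide response below 65% of plate, a cut near 3 SD across the whole screen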;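 note: yeast exposed to compound for one week at 30 degrees C before staining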;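 for superoxide response (% of plate): 100% = mean of all compound wells on the same plate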); settings: S. cerevisiae aging, superoxide DHE fluorescence; at 10 µM, stronger effect = lower value
[4] = target: Beta-adrenergic receptor kinase 1 (Homo sapiens) (UniProt P25098); assay: GRK2 binders displacing RNA aptamer, biochemical, validation, human GRK2, bead flow cytometry (AID 488806;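 active = aptamer binding inhibition above 30%, about 3 SD of noise from non-fluorescent compounds; inactive = inhibition at or below 30%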); settings: bead-bound GRK2, FAM-aptamer displacement, at 10 µM, stronger effect = higher value
Sequence of Beta-adrenergic receptor kinase 1 (Homo sapiens) (P25098 whole entry, looked up): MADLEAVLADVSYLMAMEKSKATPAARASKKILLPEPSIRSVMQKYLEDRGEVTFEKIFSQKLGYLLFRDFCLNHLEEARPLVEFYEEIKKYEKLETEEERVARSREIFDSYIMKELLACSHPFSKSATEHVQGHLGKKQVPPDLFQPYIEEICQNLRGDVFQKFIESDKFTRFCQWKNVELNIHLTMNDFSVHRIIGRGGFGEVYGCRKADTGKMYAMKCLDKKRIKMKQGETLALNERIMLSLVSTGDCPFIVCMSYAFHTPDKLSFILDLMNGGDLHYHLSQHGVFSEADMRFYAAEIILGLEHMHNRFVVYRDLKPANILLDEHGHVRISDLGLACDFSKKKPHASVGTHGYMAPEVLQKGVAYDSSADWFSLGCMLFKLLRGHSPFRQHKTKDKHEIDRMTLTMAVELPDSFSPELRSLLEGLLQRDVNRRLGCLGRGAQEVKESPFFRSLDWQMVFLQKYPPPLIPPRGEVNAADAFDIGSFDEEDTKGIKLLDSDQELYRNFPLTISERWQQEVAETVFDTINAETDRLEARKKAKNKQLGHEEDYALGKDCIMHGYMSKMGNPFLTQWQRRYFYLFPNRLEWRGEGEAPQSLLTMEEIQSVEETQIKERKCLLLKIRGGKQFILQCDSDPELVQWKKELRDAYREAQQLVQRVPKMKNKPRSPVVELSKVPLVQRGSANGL

[5] = target: Beta-2 adrenergic receptor (Homo sapiens) (UniProt P07550); assay: beta2AR agonists driving receptor internalization, pilot screen, cell-based, FAP fluorogen, flow cytometry, validation set (AID 504459;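 active = percent response above 42, roughly 3 SD of non-fluorescent test compounds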;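 note: agonist-driven loss of surface beta2AR via internalization measured by FAP dye flow cytometry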); settings: Am2.2-beta2AR cells, FAP surface receptor flow cytometry; at 10 µM; stronger effect = higher value
Sequence of Beta-2 adrenergic receptor (Homo sapiens) (P07550 whole entry, looked up): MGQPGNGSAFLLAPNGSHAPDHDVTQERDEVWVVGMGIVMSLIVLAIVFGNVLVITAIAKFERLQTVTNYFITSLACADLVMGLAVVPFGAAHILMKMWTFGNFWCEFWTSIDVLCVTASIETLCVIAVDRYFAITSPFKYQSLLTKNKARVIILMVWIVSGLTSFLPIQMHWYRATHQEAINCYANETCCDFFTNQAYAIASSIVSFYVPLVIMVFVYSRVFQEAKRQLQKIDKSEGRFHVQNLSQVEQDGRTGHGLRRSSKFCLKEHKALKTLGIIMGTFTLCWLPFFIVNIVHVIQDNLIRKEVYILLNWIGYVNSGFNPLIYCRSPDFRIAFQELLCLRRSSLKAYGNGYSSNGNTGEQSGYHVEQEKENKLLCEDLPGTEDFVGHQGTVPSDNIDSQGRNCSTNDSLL

[6] = target: AP-2 complex subunit beta (Homo sapiens) (UniProt P63010); assay: inhibitors of arrestin peptide binding to AP2, pilot screen, biochemical, validation set, GST-AP2 beads, flow cytometry (AID 504541;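 active = inhibition above 54%, about 3 SD of non-fluorescent compounds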;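 note: AP2 carries R879A mutation and is captured from E. coli lysate; bead-bound FITC arrestin peptide fluorescence measuring arrestin peptide binding to AP2; 0% = DMSO wells and 100% = excess unlabeled arrestin peptide control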); settings: FITC arrestin peptide, at 10 µM, stronger effect = higher value, AP2 beta2 appendage fragment, R879A mutant
Sequence of AP-2 complex subunit beta (Homo sapiens) (P63010 whole entry, looked up, the tested form may be a part, one chain of several): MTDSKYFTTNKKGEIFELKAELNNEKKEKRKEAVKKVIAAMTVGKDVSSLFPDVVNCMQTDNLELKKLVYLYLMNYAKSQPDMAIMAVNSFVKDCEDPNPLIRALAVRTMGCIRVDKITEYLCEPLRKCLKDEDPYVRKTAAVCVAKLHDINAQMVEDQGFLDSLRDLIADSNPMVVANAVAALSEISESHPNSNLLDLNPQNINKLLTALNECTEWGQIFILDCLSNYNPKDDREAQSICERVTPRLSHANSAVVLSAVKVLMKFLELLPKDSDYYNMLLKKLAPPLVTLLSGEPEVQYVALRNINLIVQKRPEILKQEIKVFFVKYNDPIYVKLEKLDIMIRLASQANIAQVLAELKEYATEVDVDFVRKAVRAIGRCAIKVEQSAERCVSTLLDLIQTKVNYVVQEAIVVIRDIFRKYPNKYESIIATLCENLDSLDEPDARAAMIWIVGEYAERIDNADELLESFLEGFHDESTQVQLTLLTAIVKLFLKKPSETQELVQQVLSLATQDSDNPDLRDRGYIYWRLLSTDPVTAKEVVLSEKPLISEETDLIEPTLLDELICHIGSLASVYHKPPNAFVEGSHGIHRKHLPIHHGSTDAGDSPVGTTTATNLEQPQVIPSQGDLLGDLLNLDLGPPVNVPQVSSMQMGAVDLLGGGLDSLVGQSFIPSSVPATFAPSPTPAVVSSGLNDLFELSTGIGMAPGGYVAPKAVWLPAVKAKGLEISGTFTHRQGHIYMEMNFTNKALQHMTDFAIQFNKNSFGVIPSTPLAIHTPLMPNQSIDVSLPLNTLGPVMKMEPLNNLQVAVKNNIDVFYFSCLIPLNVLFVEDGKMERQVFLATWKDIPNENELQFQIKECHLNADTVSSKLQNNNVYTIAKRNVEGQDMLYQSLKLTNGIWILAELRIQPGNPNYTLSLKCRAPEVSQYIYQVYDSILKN

[7] = yeast V-ATPase proton transport modulators, S. cerevisiae, pHLuorin, HTS validation (AID 504600; in the data active = response above about 15%;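 note: plate controls were DMSO for no effect and reference compound for full effect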); settings: S. cerevisiae pHLuorin cytosolic pH, at 10 µM, stronger effect = higher value
[8] = system: anti-desmoglein-3 scFv antibody binding to human DSG3; assay: inhibitors of anti-DSG3 scFv binding to DSG3, pilot screen, biochemical, validation compound set, bead-based, flow cytometry (AID 588368); settings: Protein G beads, DSG3-Fc, scFv-GFP binding, at 10 µM, stronger effect = lower value;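 note: signal is the median channel fluorescence of bead-bound GFP antibody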
[9] = inhibitors of fungal efflux pumps CDR1, CDR2, MDR1, pilot screen, validation compound set, multiplex, phenotypic (AID 588506;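 active = efflux inhibition above 0.42, the validation set average plus 4 SD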;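 note: Nile Red retained in cells so higher fluorescence means more efflux inhibition; 0 = negative control wells and 1 = enniatin B 25 µM full block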); settings: S. cerevisiae pump-expressing triplex, Nile Red efflux flow cytometry; at 10 µM; stronger effect = higher value; the pumps come from Candida albicans
[10] = target: ATP-binding cassette sub-family B member 6 (Homo sapiens) (UniProt Q9NP58); assay: ABCB6 transporter inhibitors, pilot screen, K562-ABCB6 cells, flow cytometry, validation set (AID 588550;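 active = inhibition above the screen-wide mean plus 3 SD, about 51%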;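 note: 0% = DMSO wells and 100% = benzethonium chloride 70 µM positive control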); settings: K562-ABCB6 porphyrin accumulation, 1 h, at 10 µM, stronger effect = higher value
Sequence of ATP-binding cassette sub-family B member 6 (Homo sapiens) (Q9NP58 whole entry, looked up): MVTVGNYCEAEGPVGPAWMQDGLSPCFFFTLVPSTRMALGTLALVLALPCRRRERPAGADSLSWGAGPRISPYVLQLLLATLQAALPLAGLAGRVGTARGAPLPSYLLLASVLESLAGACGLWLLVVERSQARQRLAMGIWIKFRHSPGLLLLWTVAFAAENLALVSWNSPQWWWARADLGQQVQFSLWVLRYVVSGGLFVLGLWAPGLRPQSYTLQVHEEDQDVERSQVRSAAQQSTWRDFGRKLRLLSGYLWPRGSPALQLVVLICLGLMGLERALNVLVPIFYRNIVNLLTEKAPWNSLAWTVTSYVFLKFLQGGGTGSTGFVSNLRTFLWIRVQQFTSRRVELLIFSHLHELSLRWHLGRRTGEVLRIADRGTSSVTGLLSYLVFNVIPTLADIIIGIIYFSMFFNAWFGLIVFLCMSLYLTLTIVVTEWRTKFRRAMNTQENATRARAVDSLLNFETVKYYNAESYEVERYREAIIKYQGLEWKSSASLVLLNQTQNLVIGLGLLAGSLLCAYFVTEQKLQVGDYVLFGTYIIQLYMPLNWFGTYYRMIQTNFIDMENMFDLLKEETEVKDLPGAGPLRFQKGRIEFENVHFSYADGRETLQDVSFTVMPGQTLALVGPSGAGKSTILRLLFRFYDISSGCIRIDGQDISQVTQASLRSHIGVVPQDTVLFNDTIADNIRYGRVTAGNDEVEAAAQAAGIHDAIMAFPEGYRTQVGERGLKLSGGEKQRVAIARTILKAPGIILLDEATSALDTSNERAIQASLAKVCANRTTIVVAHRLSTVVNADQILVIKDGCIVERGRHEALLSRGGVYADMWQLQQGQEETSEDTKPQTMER

[11] = promoters of myeloid differentiation in arrested cells, primary screen, cell-based, GFP/MAC1 double positive, flow cytometry, validation set (AID 588685;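 active = differentiation response of at least 50%, scaled between solvent and reference control, from cells with both markers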;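 note: compound exposure lasts four days before antibody staining and flow analysis; 0% = DMSO wells and 100% = 5 µM fulvestrant positive control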); settings: ER-HoxA9 marrow cells, stronger effect = higher value, normalized: vehicle 0, fulvestrant 100

| SMILES | double positive events [1] | vesicle binding response [1] | inhibition [2] | superoxide response (% of plate) [3] | aptamer binding inhibition [4] | response [5] | inhibition [6] | response [7] | binding (% of control) [8] | efflux inhibition (fraction of control) [9] | inhibition [10] | differentiation response [11] | outcome [3] |
| --- | --- | --- | --- | --- | --- | --- | --- | --- | --- | --- | --- | --- | --- |
| Cc1ccc(C(=O)N2CC3(C(C)C)CN(C(=O)c4ccc(C)cc4)CC(C(C)C)(C2)C3=O)cc1 | 59.7% | 224% (inactive) | -30.5% (inactive) | 97.1% (inactive) | 3% (inactive) | 24.4% (inactive) | 14.1% (inactive) | -0.93% (inactive) | 99.1% (inactive) | 0.76 (active) | 5% (inactive) | 7.2% (inactive) |  |
| Cn1c2ccc(CC(=O)O)cc2c2cc(CC(=O)O)ccc21 | 61.4% | 244% (inactive) | 10.5% (inactive) | 92.3% (inactive) | 3% (inactive) | -8.9% (inactive) | 2.08% (inactive) | 1.83% (inactive) | 101% (inactive) | -0.21 (inactive) | 6% (inactive) | 8.8% (inactive) |  |
| COc1cc(/C=C(\C#N)C(=O)N2CCc3ccccc32)ccc1O | 64.1% | 273% (inactive) | -88.6% (inactive) | 98.9% (inactive) | -1% (inactive) | 0.72% (inactive) | -7.55% (inactive) | 1.46% (inactive) | 105% (inactive) | 0.19 (inactive) | -41% (inactive) | 2.46% (inactive) |  |
| O[C@@H](CNC[C@H](O)c1ccccc1)c1ccccc1 | 62.7% | 156% (inactive) | -27.7% (inactive) | 99.8% (inactive) | -3% (inactive) | 43.5% (active) | 9.85% (inactive) | 0.68% (inactive) | 102% (inactive) | 0.01 (inactive) | 1% (inactive) | 21.6% (inactive) |  |
| Cc1csc(CCc2nc(C)cs2)n1 | 55.3% | 130% (inactive) | 2.93% (inactive) | 108% (inactive) | 1% (inactive) | -2.9% (inactive) | -2.65% (inactive) | 0.13% (inactive) | 102% (inactive) | 0.01 (inactive) | 17% (inactive) | -4.57% (inactive) |  |
| CC(C)CC(=O)OC1C(N2CCOCC2)c2c(ccc(/C=C/C(=O)N3CCOCC3)c2O)OC1(C)C (configuration not stated) | 57.1% | 158% (inactive) | -3.16% (inactive) | 101% (inactive) | -1% (inactive) | 84.7% (active) | 35% (inactive) | -2.63% (inactive) | 108% (inactive) | 0.37 (inactive) | 5% (inactive) | 53.6% (active) |  |
| CCC12CN3CC(CC)(CN(C1)C31C(=O)N(C)c3ccc(C)cc31)C2=O (configuration not stated) | 59.5% | 181% (inactive) | -2.82% (inactive) | 94.6% (inactive) | -3% (inactive) | -18.8% (inactive) | 0.32% (inactive) | 4.91% (inactive) | 102% (inactive) | 0 (inactive) | -1% (inactive) | -10.9% (inactive) |  |
| CN1CCN(C2=Nc3cc(Cl)ccc3Nc3ccccc32)CC1 | 61.7% | 222% (inactive) | 31.2% (inactive) | 84.7% (inactive) | -4% (inactive) | -25% (inactive) | 9.21% (inactive) | 6.59% (inactive) | 102% (inactive) | 0.04 (inactive) | -2% (inactive) | -5.97% (inactive) |  |
| Cc1nnc(SCC(=O)N2CCCC(C(=O)c3ccc(Cl)cc3)C2)o1 (configuration not stated) | 71.9% | 299% (inactive) | 2.3% (inactive) | 95.6% (inactive) | 1% (inactive) | -7.42% (inactive) | -3.16% (inactive) | 2.16% (inactive) | 105% (inactive) | 0.3 (inactive) | 3% (inactive) | -13.6% (inactive) |  |
| O=C(/C=C/c1ccccc1)/C=C/c1ccccc1 | 69.3% | 434% (inactive) | 21.4% (inactive) | 105% (inactive) | 2% (inactive) | 48.5% (active) | -3.48% (inactive) | 0.62% (inactive) | 96.6% (inactive) | -0.17 (inactive) | 2% (inactive) | -16.8% (inactive) |  |
| C=C(C)c1nc2cc(OC)c(OC)cc2c(=O)o1 | 66.2% | 181% (inactive) | -9.06% (inactive) | 96.8% (inactive) | 0% (inactive) | -1.85% (inactive) | 0.91% (inactive) | 2.81% (inactive) | 105% (inactive) | -0.46 (inactive) | 11% (inactive) | 9.01% (inactive) |  |
| COc1ccc(C(=O)[C@H]2[C@H]3C(=O)N(c4ccccc4)C(=O)[C@H]3C3C=CC=NN32)cc1 (some centres not stated) | 62.9% | 227% (inactive) | -7.79% (inactive) | 96.9% (inactive) | 3% (inactive) | 0.22% (inactive) | 28.5% (inactive) | -6.05% (inactive) | 99.8% (inactive) | 0.01 (inactive) | -9% (inactive) | -8.96% (inactive) |  |
| NS(=O)(=O)c1cc2c(cc1C(F)(F)F)NCNS2(=O)=O | 80.6% | 205% (inactive) | 10.8% (inactive) | 92.9% (inactive) | 5% (inactive) | -9.47% (inactive) | 1.9% (inactive) | 1.35% (inactive) | 101% (inactive) | -0.04 (inactive) | 11% (inactive) | -3.02% (inactive) |  |
| O=C(NCCc1cccc(F)c1)[C@@H]1CSC2c3ccccc3C(=O)N21 (some centres not stated) | 63.2% | 251% (inactive) | 5.03% (inactive) | 97.1% (inactive) | 5% (inactive) | 1.99% (inactive) | -1.7% (inactive) | 0.26% (inactive) | 101% (inactive) | 0.12 (inactive) | 7% (inactive) | 2.4% (inactive) |  |
| CCc1cccc2c1NC1(CCCC1)CC2C (configuration not stated) | 58.5% | 185% (inactive) | -16.8% (inactive) | 96.3% (inactive) | 4% (inactive) | 45.9% (active) | -1.05% (inactive) | 1.08% (inactive) | 97.6% (inactive) | -0.06 (inactive) | -41% (inactive) | 10.4% (inactive) |  |
| Cc1nc2ccccc2c(=O)n1N | 64.8% | 160% (inactive) | 5.03% (inactive) | 95.7% (inactive) | -1% (inactive) | -0.52% (inactive) | -8.13% (inactive) | -5.43% (inactive) | 106% (inactive) | 0.15 (inactive) | 6% (inactive) | 58.4% (active) |  |
| CCC(=O)c1ccc(O)cc1 | 72% | 882% (inactive) | -6.68% (inactive) | 87.9% (inactive) | 3% (inactive) | -7.88% (inactive) | -11.7% (inactive) | 3.37% (inactive) | 94.5% (inactive) | -0.14 (inactive) | 19% (inactive) | 10% (inactive) |  |
| CCOc1ccc(CC2c3cc(OCC)c(OCC)cc3CCN2C(=O)CN2CCN(C)CC2)cc1OCC (configuration not stated) | 61.7% | 160% (inactive) | -11.3% (inactive) | 82.4% (inactive) | 0% (inactive) | -8.24% (inactive) | 5.19% (inactive) | -5.23% (inactive) | 108% (inactive) | -0.04 (inactive) | 4% (inactive) | -3.02% (inactive) |  |
| O=c1ccc2ccccc2o1 | 62.3% | 162% (inactive) | -3.77% (inactive) | 95.1% (inactive) | -7% (inactive) | 0.92% (inactive) | 1.88% (inactive) | -9% (inactive) | 103% (inactive) | -0.02 (inactive) | -8% (inactive) | 2.74% (inactive) |  |
| COc1ccc(CCNC(=O)CC(c2ccccc2)c2cccc(C)c2O)cc1OC (configuration not stated) | 62.6% | 190% (inactive) | 16.2% (inactive) | 96.3% (inactive) | 1% (inactive) | 5.7% (inactive) | -1.67% (inactive) | 1.13% (inactive) | 101% (inactive) | -0.46 (inactive) | 10% (inactive) | -3.28% (inactive) |  |
| CC(=O)Nc1cc(O)cc(O)c1 | 60.5% | 189% (inactive) | 11.9% (inactive) | 99.3% (inactive) | -2% (inactive) | -0.41% (inactive) | 0.4% (inactive) | -0.22% (inactive) | 106% (inactive) | -0.06 (inactive) | 6% (inactive) | 69.6% (active) |  |
| C[C@H]1O[C@H]1P(=O)(O)O | 66.2% | 197% (inactive) | 15.1% (inactive) | 95.9% (inactive) | 5% (inactive) | -11.7% (inactive) | 6.72% (inactive) | 17.1% (active) | 103% (inactive) | -0.09 (inactive) | 9% (inactive) | 12.8% (inactive) |  |
| CC(=O)N(CCC1(C(C)C)CCOC(C)(C)C1)Cc1ccco1 (configuration not stated) | 64.3% | 276% (inactive) | -16.8% (inactive) | 94.3% (inactive) | -4% (inactive) | 3.66% (inactive) | 0.1% (inactive) | -0.44% (inactive) | 105% (inactive) | -0.09 (inactive) | 11% (inactive) | 12.3% (inactive) |  |
| CC(=O)CCc1oc2ccccc2c1-c1ccccc1 | 62.1% | 172% (inactive) | 0.59% (inactive) |  | -3% (inactive) | -37.7% (inactive) | -8% (inactive) | -1.06% (inactive) | 108% (inactive) | 0.12 (inactive) | 7% (inactive) | -1.05% (inactive) | inactive |
| CC(C)=CCCC(C)CN1CCC(N2CCC(C(=O)N3CCCC3)CC2)CC1 (configuration not stated) | 66.5% | 278% (inactive) | -11.3% (inactive) | 93.3% (inactive) | -12% (inactive) | 35% (inactive) | -10.9% (inactive) | -0.07% (inactive) | 106% (inactive) | -0.03 (inactive) | 5% (inactive) | -7.2% (inactive) |  |
| CC(=O)N1CC2(C)CN(C(C)=O)CC(C)(C1)C2 | 60.3% | 169% (inactive) | 8.25% (inactive) | 91.7% (inactive) | -2% (inactive) | -23.9% (inactive) | -12.9% (inactive) | 1.35% (inactive) | 100% (inactive) | 0 (inactive) | -1% (inactive) | -4.99% (inactive) |  |
